Assay results from PubChem BioAssay (NCATS).
Inconclusive results are not listed. Active and inactive are the calls of the source. Unless noted, calls follow the shape of the dose curve; as a rule, active = well fitted curve in the direction sought with a large enough effect; inconclusive = small, poorly fitted or top-dose-only effect, or another doubt; inactive = no such curve, though single readings can be large; an effect the other way counts as inactive or inconclusive.

What was measured:
[1] = molecular target: Ferritin light chain (Equus caballus) (UniProt P02791); experiment: qHTS Validation Assay for Identification of Novel General Anesthetics (AID 2323); also: series mostly up to about 77 µM
Procedure, shortened: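 Competitive displacement of the profluorescent anesthetic 1-AMA (50% saturated, PBS) from 10 uM apoferritin, 10 min, room temperature. Activity is normalized 380/535 nm fluorescence; concentration-response fitted with a four-parameter Hill equation.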

[2] = molecular target: ATP-dependent DNA helicase Q1 (Homo sapiens) (UniProt P46063); experiment: qHTS Validation Assay for Inhibitors of RecQ-Like Dna Helicase 1 (RECQ1) (AID 2353)
Procedure, shortened: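 50 nM RECQ1T1 preincubated 15 min with compound in Tris pH 8.0 buffer with MgCl2, DTT, Tween-20 and 2.5 ug/ml poly(dI-dC); started with 200 nM TAMRA/BHQ-2 forked duplex and 2 mM ATP. Unwinding read as fluorescence (525/598 nm), two reads 2 h apart.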

[3] = Cytometric Cell-Based qHTS for Inhibitors of the mTORC1 Signaling Pathway in MEF (Tsc2-/-, p53-/-) Cells (AID 2660);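 also: percent of cells above a phospho-rpS6 to PI ratio cutoff in each well; series mostly up to about 38 µM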
Procedure, shortened: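 Percent of cells positive for normalized phospho-S6 staining is reported, with the cutoff set from rapamycin (7.5 nM) versus DMSO wells. Tsc2-/-, p53-/- MEFs received compound for 24 hrs.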

[4] = High Content Imaging Cell-Based qHTS for Inhibitors of the mTORC1 Signaling Pathway in MEF (Tsc2-/-, p53-/-) Cells (AID 2666);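 also: percent of cells scored positive for phospho-rpS6 Ser235/236 immunostaining by imaging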
Procedure, shortened: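 Phospho-rpS6 (Ser235/236) immunofluorescence, normalized and scored as % positive cells using rapamycin and DMSO controls, was read in empty-vector Tsc2-/-, p53-/- MEFs after 24 h compound exposure at 37 C; propidium iodide counted cells.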

[5] = High Content Imaging Cell-Based qHTS for Inhibitors of the mTORC1 Signaling Pathway in MEF Cells (AID 2667);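 also: Tsc2-/- p53-/- MEFs stably re-expressing wild-type Tsc2 exposed 24 h; series mostly up to about 38 µM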
Procedure, shortened: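 WT MEFs (Tsc2-/-, p53-/- re-expressing Tsc2), in DMEM + 10% FBS, were treated with compound for 24 h at 37 C. Cells were then fixed and stained for phospho-rpS6 Ser235/236 with propidium iodide as cell count. Values are % positive cells, with thresholds set against rapamycin-treated cells.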

[6] = Cytometry Cell-Based qHTS for Inhibitors of the mTORC1 Signaling Pathway in MEF cells (AID 2668);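 also: Tsc2-/- p53-/- mouse embryonic fibroblasts stably re-expressing wild-type Tsc2; percent cells positive for phospho-rpS6 Ser235/236 relative to propidium iodide stain; series mostly up to about 38 µM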
Procedure, shortened: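 Phospho-rpS6 (Ser235/236) immunofluorescence over PI signal, scored as % positive cells using thresholds from 7.5 nM rapamycin and DMSO wells, after 24 h compound exposure of WT-Tsc2-rescued Tsc2-/-, p53-/- MEFs. PI cell count recorded for viability.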

[7] = Validation screen for small molecules that induce DNA re-replication in MCF 10A normal breast cells (AID 463097); also: nearly all actives have a fitted effect of over 60% in size; also: potency is read from the fitted curve at half-maximal effect
Procedure, shortened: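 Read-out is Hoechst total nuclear intensity by fluorescence scanning imager, flagging increased high-DNA-content nuclei. Compounds were incubated with MCF 10A cells for 48 hr (37 C, 5% CO2) before 40 min staining.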

[8] = molecular target: Ubiquitin carboxyl-terminal hydrolase 2 (Homo sapiens) (UniProt O75604); experiment: qHTS Validation Assay for Inhibitors of Ubiquitin-specific Protease USP2a Using CHOP2 as the Reporter (AID 463106)
Procedure, shortened: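 USP2 core (10 nM final) was preincubated with compound 30 min at RT in pH 8.0 Tris/CaCl2/beta-ME/CHAPS buffer. Ub-CHOP2 and reporter substrate (25 nM final each) were then added, with fluorescence (Ex 485/Em 531) read after 60 min. Data were normalized to NEM full inhibition and fitted to concentration-response curves.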

[9] = molecular target: DNA polymerase III PolC-type (Bacillus subtilis (strain 168)) (UniProt P13267); experiment: qHTS Validation Assay for the Inhibitors of DNA Replication in Gram-Positive Bacteria (AID 485295);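 also: reconstituted holoenzyme with PolC plus beta clamp SSB and primase; PicoGreen fluorescence of double-stranded DNA made on primed circular M13 template; series mostly up to about 57 µM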
Procedure, shortened: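 Double-stranded DNA product detected by PicoGreen fluorescence after EDTA quench. Compound incubated with B. subtilis holoenzyme (PolC, beta subunit, SSB, primase) before substrate addition; primed replication of M13Gori with dNTPs and NTPs at room temperature; DMSO defines 0% inhibition.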

[10] = molecular target: Tumor susceptibility gene 101 protein (Homo sapiens) (UniProt Q99816); experiment: qHTS Validation Assay for Iinhibitors of HIV-1 Budding by Blocking the Interaction of PTAP/TSG101 (AID 485342; calls by dose curve)
Procedure, shortened: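 Fluorescence polarization of 50 nM FITC-PTAP peptide bound to 10 uM Tsg101 binding domain was read after 20 min room-temperature incubation with compounds, in 10 mM HEPES pH 7.5, 0.15 M NaCl, 0.01% Tween 20.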

[11] = qHTS Validation Assay to Find Inhibitors of Chronic Active B-Cell Receptor Signaling (AID 485345; active = well fitted curve in the direction sought with a large enough effect in the main read-out, with a control signal flat, not every such curve was filed as active)
Procedure, shortened: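 TMD8 ABC-DLBCL cells stably carrying doxycycline-inducible IkappaBalpha–green luciferase fusion plus unfused red luciferase; compounds 46 uM to 3 nM, 4 h at 37C with doxycycline. Corrected green/red luminescence ratio normalized to 10 uM MG-132 and basal cell wells; curves fitted.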

[12] = molecular target: Beta-2 adrenergic receptor (Homo sapiens) (UniProt P07550); experiment: qHTS validation assay of beta-arrestin-biased ligands of beta2-adrenergic receptor (AID 485366)
Procedure, shortened: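 Luminescence from a tTA-responsive luciferase, induced when recombinant beta-arrestin is recruited to recombinant beta2-AR, served as the agonism signal. Cells were exposed to compound for 18 hr at 37 degrees C; titrations spanned up to 46 microM.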

[13] = Quantitative high throughput screen for delayed death inhibitors of the malarial parasite plastid, 96 hour incubation (AID 488745); also: nearly all actives have a fitted effect of over 70% in size; also: potency is read from the fitted curve at half-maximal effect
Procedure, shortened: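 Growth of reporter-bearing P. falciparum in red cells is measured after 96 h with compound, covering two erythrocytic cycles. Luminescence from the integrated luciferase serves as the growth signal.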

[14] = Quantitative high throughput screen for delayed death inhibitors of the malarial parasite plastid, 48 hour incubation (AID 488752); also: nearly all actives have a fitted effect of over 65% in size; also: potency is read from the fitted curve at half-maximal effect
Procedure, shortened: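 One parasite generation (48 h, 37 C, 5% CO2) of luciferase-reporter P. falciparum in erythrocytes is run with test compound; decreased luminescence indicates inhibited growth.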

[15] = molecular target: Thioredoxin reductase 1, cytoplasmic (Rattus norvegicus) (UniProt O89049); experiment: qHTS Assay for Substrates of Mammalian Selenoprotein Thioredoxin Reductase 1 (TrxR1) (AID 488772);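 also: NADPH fluorescence in the first read after selenite addition and not the 8 min delta; series mostly up to about 57 µM; a drop in NADPH fluorescence below the no-compound background marks a TrxR1 substrate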
Procedure, shortened: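 Quantitative HTS in Tris-HCl buffer at pH 7.5 with EDTA and Tween-20, using rat TrxR1, 400 uM NADPH and 400 uM selenite (final). A fall in initial NADPH fluorescence relative to background marked substrate behaviour.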

[16] = molecular target: Flap endonuclease 1 (Homo sapiens) (UniProt P39748); experiment: qHTS Validation Assay for the Inhibitors of Human Flap endonuclease 1 (FEN1) (AID 488816)
Procedure, shortened: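 Human FEN1 (10 nM) preincubated 15 min at room temperature with compounds, then flap DNA substrate added at 50 nM final. Fluorescence read at 0 and 15 min; concentration-response fitted with four-parameter Hill equation.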

[17] = molecular target: Thioredoxin reductase 1, cytoplasmic (Rattus norvegicus) (UniProt O89049); experiment: qHTS Assay for Inhibitors of Mammalian Selenoprotein Thioredoxin Reductase 1 (TrxR1) (AID 488773); conditions: Potency: inhibition;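 also: drop in NADPH fluorescence over an 8 min run after selenite addition; series mostly up to about 57 µM; nearly all actives have a fitted effect of over 40% in size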
Procedure, shortened: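 Steps: enzyme (90 nM) plus NADPH (400 uM final), 5 min at ~22 deg C; compound added, 15 min; selenite (400 uM final) added; fluorescence followed for 8 min. Concentration-response curves derived from the normalized delta values.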

[18] = molecular target: RecQ-like DNA helicase BLM (Homo sapiens) (UniProt P54132); experiment: qHTS Validation Assay for Inhibitors of Bloom's syndrome helicase (BLM) (AID 2364)
Procedure, shortened: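 50 nM BLM preincubated 15 min at room temperature with compound in pH 8.0 Tris buffer containing 2.5 ug/ml poly(dI-dC); started with 200 nM TAMRA/BHQ-2 forked duplex and 2 mM ATP (final). Unwinding read as TAMRA fluorescence increase, two reads 2 h apart.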

[19] = molecular target: ATP-dependent 6-phosphofructokinase (Trypanosoma brucei brucei) (UniProt O15648); experiment: qHTS Validation Assay to Find Inhibitors of T. brucei phosphofructokinase (AID 485368); conditions: outcome: dose series up to 57.5 µM
Procedure, shortened: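 Activity was normalized between 1x (1.25 nM) PFK wells as no inhibition and enzyme-free wells as full inhibition, from luminescence after ADP-Glo detection of ADP made from 0.5 mM F6P and 0.1 mM ATP over 45 min.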

Measured: Potency

Chain of ATP-dependent 6-phosphofructokinase (Trypanosoma brucei brucei) (O15648 whole entry, looked up): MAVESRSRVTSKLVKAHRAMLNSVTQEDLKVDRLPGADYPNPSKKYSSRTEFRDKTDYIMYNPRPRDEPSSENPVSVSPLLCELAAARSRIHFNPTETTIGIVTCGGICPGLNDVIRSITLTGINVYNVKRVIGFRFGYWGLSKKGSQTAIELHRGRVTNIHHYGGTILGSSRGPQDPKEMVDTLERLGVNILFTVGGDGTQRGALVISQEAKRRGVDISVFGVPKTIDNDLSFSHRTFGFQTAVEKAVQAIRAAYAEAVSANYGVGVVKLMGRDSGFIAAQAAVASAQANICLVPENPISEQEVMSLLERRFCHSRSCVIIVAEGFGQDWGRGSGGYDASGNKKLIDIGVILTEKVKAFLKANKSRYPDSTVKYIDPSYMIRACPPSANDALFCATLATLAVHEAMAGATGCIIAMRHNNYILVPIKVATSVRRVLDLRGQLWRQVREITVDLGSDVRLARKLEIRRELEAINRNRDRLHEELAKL
Chain of DNA polymerase III PolC-type (Bacillus subtilis (strain 168)) (P13267 whole entry, looked up): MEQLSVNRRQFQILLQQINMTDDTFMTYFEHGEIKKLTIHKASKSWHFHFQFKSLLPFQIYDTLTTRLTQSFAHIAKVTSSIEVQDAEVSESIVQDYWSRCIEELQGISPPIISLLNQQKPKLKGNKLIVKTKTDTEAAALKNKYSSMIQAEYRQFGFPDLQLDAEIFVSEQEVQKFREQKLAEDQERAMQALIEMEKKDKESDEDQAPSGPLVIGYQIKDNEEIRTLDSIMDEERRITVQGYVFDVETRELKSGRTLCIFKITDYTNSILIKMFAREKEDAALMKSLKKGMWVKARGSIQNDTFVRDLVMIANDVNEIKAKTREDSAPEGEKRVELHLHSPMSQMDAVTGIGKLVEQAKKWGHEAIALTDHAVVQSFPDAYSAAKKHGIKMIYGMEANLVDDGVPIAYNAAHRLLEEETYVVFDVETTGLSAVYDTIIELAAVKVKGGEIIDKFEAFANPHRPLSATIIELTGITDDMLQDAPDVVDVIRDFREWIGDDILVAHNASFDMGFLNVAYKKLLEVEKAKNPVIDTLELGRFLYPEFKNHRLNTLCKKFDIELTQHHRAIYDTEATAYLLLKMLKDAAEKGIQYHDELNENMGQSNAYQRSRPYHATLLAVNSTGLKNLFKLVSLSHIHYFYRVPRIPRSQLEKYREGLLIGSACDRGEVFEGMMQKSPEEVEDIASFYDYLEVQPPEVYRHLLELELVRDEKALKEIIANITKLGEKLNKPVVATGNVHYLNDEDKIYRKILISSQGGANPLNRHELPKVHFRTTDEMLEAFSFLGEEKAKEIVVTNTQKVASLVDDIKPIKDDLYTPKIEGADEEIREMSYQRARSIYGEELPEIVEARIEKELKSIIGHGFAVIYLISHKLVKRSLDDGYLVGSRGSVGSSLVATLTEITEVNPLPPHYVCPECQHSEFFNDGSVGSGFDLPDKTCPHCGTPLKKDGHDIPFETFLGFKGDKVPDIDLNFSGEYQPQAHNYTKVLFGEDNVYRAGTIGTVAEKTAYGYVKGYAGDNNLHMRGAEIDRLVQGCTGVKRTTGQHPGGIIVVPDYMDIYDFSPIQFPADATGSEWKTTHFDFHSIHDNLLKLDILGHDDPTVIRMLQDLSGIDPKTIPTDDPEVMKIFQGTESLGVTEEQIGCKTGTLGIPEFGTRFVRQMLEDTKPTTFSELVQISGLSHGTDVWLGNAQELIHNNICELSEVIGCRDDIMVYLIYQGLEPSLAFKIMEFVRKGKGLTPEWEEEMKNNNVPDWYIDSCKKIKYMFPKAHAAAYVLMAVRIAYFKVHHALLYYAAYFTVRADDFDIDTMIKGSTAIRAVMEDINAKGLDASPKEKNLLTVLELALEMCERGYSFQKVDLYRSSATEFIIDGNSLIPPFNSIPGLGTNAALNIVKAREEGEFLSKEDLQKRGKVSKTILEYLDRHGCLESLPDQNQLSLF
Chain of Ubiquitin carboxyl-terminal hydrolase 2 (Homo sapiens) (O75604 whole entry, looked up): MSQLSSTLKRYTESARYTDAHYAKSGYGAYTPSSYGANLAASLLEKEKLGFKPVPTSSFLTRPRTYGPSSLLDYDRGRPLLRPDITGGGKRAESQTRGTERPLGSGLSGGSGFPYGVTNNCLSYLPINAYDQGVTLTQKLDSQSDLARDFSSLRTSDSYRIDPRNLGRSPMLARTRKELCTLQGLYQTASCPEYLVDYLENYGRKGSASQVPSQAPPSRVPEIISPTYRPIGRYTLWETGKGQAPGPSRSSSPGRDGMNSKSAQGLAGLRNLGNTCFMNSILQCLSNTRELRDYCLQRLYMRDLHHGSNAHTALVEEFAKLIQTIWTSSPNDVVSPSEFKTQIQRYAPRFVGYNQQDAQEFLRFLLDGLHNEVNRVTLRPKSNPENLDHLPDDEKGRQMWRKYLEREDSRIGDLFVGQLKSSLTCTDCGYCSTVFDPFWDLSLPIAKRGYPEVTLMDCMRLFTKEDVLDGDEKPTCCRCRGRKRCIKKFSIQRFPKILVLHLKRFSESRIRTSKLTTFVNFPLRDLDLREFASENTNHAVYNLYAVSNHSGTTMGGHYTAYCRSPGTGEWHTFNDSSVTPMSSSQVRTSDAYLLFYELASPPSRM
Chain of Flap endonuclease 1 (Homo sapiens) (P39748 whole entry, looked up): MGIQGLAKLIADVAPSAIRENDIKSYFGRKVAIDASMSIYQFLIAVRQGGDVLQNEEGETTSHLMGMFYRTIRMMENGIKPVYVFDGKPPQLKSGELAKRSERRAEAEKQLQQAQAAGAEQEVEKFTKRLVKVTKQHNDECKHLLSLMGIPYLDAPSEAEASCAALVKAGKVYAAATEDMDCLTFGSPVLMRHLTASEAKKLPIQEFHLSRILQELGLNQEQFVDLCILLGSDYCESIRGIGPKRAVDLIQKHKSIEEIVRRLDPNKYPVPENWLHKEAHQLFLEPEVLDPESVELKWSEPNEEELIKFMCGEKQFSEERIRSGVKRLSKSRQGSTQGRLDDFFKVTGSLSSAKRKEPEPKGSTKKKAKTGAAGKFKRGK
Chain of Thioredoxin reductase 1, cytoplasmic (Rattus norvegicus) (O89049 whole entry, looked up): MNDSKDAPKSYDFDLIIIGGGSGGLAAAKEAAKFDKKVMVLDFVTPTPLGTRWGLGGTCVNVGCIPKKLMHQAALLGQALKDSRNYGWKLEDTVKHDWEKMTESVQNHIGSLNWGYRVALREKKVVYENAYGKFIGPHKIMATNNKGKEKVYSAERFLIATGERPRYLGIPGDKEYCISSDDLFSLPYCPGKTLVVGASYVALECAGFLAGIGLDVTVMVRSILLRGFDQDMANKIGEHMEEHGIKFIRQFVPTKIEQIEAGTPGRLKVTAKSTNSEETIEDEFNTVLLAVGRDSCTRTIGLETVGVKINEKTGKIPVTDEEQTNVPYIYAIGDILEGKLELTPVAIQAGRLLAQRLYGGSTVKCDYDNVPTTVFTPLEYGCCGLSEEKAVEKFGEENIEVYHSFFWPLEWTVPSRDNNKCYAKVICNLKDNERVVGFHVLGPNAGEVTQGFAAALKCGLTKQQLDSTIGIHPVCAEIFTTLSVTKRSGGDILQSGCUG
Chain of ATP-dependent DNA helicase Q1 (Homo sapiens) (P46063 whole entry, looked up): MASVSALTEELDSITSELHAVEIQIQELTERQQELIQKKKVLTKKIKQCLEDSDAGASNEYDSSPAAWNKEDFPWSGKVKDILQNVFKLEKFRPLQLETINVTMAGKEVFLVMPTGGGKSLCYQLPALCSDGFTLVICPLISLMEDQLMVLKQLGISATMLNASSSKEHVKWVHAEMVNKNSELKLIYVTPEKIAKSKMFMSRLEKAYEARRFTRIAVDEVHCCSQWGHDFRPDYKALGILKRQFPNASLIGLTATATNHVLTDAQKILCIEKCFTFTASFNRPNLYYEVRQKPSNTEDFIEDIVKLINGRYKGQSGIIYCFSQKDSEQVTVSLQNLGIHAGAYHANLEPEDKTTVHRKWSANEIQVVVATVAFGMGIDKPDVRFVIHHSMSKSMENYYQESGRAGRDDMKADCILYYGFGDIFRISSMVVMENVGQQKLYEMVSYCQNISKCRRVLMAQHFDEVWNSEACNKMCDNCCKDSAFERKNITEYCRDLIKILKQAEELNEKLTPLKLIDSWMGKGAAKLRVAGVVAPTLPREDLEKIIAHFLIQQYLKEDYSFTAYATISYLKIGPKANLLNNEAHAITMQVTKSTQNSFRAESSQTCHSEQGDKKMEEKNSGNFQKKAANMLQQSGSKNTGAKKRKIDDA
Chain of Beta-2 adrenergic receptor (Homo sapiens) (P07550 whole entry, looked up): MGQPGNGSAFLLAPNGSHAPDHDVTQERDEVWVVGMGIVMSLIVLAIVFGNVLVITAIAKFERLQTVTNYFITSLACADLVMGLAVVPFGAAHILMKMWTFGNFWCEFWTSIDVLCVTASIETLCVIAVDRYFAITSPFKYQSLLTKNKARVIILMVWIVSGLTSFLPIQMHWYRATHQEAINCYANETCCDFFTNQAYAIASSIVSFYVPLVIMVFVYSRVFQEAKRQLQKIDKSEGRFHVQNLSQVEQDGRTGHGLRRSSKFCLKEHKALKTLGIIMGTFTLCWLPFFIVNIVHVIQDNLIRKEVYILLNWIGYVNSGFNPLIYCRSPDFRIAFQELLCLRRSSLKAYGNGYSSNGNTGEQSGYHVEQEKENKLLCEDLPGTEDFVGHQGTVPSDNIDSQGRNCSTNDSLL
Chain of Tumor susceptibility gene 101 protein (Homo sapiens) (Q99816 whole entry, looked up, the tested form may be a part): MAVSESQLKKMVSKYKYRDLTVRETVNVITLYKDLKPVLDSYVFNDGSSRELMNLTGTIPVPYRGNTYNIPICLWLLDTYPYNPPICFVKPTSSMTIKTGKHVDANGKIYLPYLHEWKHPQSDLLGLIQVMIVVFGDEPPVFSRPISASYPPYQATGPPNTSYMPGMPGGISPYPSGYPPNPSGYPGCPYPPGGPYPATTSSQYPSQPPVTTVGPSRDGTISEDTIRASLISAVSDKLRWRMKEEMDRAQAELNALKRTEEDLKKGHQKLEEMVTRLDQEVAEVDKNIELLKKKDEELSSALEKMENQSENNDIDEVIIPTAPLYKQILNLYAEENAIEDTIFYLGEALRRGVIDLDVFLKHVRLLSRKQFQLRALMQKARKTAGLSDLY

CCN(CC)CCNC(=O)c1ccc(NC(C)=O)cc1
not listed: [17] | [18] | [19]
inactive: all other assays above

CCNC(=O)N1CCN(CCCC(c2ccc(F)cc2)c2ccc(F)cc2)CC1
active: [13] 1.65 µM | [14] 2.94 µM
not listed: [6] | [8] | [15] | [16] | [18] | [19]
inactive: all other assays above

OCCN1CCN(CC/C=C2/c3ccccc3Sc3ccc(C(F)(F)F)cc32)CC1
active: [7] 12.6 µM | [13] 6.57 µM | [14] 8.28 µM
not listed: [3] | [4] | [6] | [11] | [19]
inactive: all other assays above

c1ccc2c(c1)CCCC2C1=NCCN1 (stereo unspecified)
not listed: [15] | [18]
inactive: all other assays above

COCCc1ccc(OCC(O)CNC(C)C)cc1 (stereo unspecified)
not listed: [3] | [12] | [18] | [19]
inactive: all other assays above

C[C@]12CCC(=O)C=C1CC[C@@H]1[C@@H]2CC[C@@]2(C)[C@H]1CC[C@]2(O)C(=O)CO
not listed: [11] | [16] | [17] | [18] | [19]
inactive: all other assays above

CCN(CC)CC(=O)Nc1c(C)cccc1C
not listed: [6] | [15] | [18] | [19]
inactive: all other assays above

CCN1CCc2nc(N)oc2CC1
not listed: [6] | [8] | [17] | [18]
inactive: all other assays above

O=C(O)CP(=O)(O)O
not listed: [9] | [13] | [18]
inactive: all other assays above

O=C(O)CN(CCOCCOCCN(CC(=O)O)CC(=O)O)CC(=O)O
not listed: [15] | [18]
inactive: all other assays above

CC(C)NCC(O)c1cc(O)cc(O)c1 (stereo unspecified)
not listed: [12] | [15] | [16] | [17] | [18]
inactive: all other assays above

OC(CCN1CCCCC1)(c1ccccc1)C1CCCCC1 (stereo unspecified)
not listed: [8] | [11] | [13] | [14] | [18] | [19]
inactive: all other assays above

COc1ccc(CN(CCN(C)C)c2ccccn2)cc1
not listed: [3] | [17] | [18] | [19]
inactive: all other assays above

CN(C)CCCN1c2ccccc2Sc2ccc(C(F)(F)F)cc21
not listed: [5] | [6] | [7] | [13] | [14] | [16] | [18] | [19]
inactive: all other assays above

CC(N=C(NC#N)Nc1ccncc1)C(C)(C)C (stereo unspecified)
not listed: [3] | [16] | [17] | [18]
inactive: all other assays above

CC(=O)Nc1nnc(S(N)(=O)=O)s1
not listed: [6] | [8] | [12] | [17] | [18]
inactive: all other assays above

CC[N+](C)(C)c1cccc(O)c1
not listed: [3] | [6] | [13] | [15] | [16] | [17] | [18]
inactive: all other assays above

NC(=O)c1ncn([C@@H]2O[C@H](CO)[C@@H](O)[C@H]2O)c1O
not listed: [6] | [17] | [18] | [19]
inactive: all other assays above
